# Only some compounds are listed: those with a hit (about 28% of all), similar ones and a draw of the others.
# CYP2C9 activ = increases human cytochrome P450 2C9 activity; P11712; recombinant CYP2C9, luciferin-H conversion, luminescence; active compounds read high; factor 1 = untreated enzyme, 0 = blocked; activation factor at 5 µM; actives 1.4% (n = 96,000); AID 1024;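 active = activation factor of 2 or more for CYP2C9 at a 5 µM dose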;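 note: 0 = sulfaphenazole-blocked wells and 1 = vehicle-only wells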
# CYP2C19 inhib = blocks human cytochrome P450 2C19; P33261; CYP2C19 Supersomes, luciferin-H EGE luminescence, 30 min; inhibition, % at 5 µM; actives 21% (n = 96,000);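 active = CYP2C19 inhibition above a set limit at 5 µM in the primary screen, cut at about 50% in these data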;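 note: plate controls were negative control wells for no effect and 2.5 mM tranylcypromine positive control for full effect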
# Target sequence (P33261 whole entry, looked up): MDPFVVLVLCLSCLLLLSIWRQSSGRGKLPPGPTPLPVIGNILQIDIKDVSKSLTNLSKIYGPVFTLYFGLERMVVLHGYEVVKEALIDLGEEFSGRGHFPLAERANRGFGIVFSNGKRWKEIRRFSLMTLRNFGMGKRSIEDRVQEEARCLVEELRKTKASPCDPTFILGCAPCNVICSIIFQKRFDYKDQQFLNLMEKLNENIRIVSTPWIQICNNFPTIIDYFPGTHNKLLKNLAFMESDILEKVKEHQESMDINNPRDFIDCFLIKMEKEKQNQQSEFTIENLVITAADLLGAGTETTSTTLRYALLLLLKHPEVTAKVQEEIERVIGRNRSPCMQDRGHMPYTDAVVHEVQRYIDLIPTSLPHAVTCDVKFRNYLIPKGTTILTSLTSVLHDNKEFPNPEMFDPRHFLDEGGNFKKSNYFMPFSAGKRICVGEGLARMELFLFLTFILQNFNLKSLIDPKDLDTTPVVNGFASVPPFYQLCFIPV
# CYP2C9 inhib = human CYP2C9 inhibition | actives 20% (n = 96,000) | AID 777 | inhibition, % at 5 µM | CYP2C9 Supersomes, luciferin-H conversion, luminescence | P11712;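 active = blocking of liver enzyme CYP2C9 beyond about 50% at 5 µM, limit read from the data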
# CYP2C19 activ = increases human CYP2C19 enzyme activity; 96,000 tested, under 10 active; recombinant CYP2C19, luciferin-H EGE luminescence; active compounds read high; 0 = fully inhibited enzyme, 1 = untreated enzyme; P33261; activation factor at 5 µM;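 active = activation factor of at least 2 at 5 µM in the primary screen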;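 note: 0 = wells with 2.5 mM tranylcypromine and 1 = vehicle-only wells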
# PTK2B oligo ant = antagonists of human Pyk2 oligomerization; Q14289; Q293 cells, Pyk2 FERM NanoBiT luminescence; active compounds read low; z-score (the deposit names both 25 µM and 10 µM); actives 0.83% (n = 99,000); AID 1347419;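 active = Z-score of -3 or lower, scaled per plate to the spread of control and sample wells; inactive = z-score above -3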;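 note: negative z-score means lost luminescence so less FERM oligomerization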
# Active calls of the source: *; · = not tested or not shown.
SMILES,CYP2C9 activ,CYP2C19 inhib,CYP2C9 inhib,CYP2C19 activ,PTK2B oligo ant
COc1ccc(Br)cc1C(=O)Nc1ccc(O)cc1,3.1*,46,-205,0.5,-0.28
COc1ccc(C(=O)/C=C(\C)Nc2ccc(NC(C)=O)cc2)cc1,0.8,15,17,0.9,2
Cc1cc(NCCN2CCOCC2)n2nc(C)c(-c3ccc(Cl)cc3)c2n1,0.4,46,57*,0.5,0.34
CC(=O)c1ccc(NCC(=O)N2CCN(c3ccccc3)CC2)cc1,0.8,58*,23,0.4,1.9
Cc1ccc(S(=O)(=O)N2CCCC(C(=O)NCc3cccnc3)C2)cc1Cl (stereo not drawn),0.8,86*,23,0.1,1.7
O=C1c2ccccc2C(=O)N1CCCOc1ccccc1,0.8,85*,20,0.2,-0.17
COc1ccc(S(=O)(=O)N2CCC(N3CCCCC3)CC2)cc1,1.1,8,-7,0.9,-0.5
O=C1CC(NCc2ccncc2)C(=O)N1c1ccccc1 (stereo not drawn),0.1,94*,91*,0.1,0.03
Cc1ccc(OCCNS(=O)(=O)c2cccs2)cc1,0.2,100*,85*,0,1.2
Cn1cnnc1SCC(=O)Nc1sc2c(c1C(N)=O)CCC2,0.7,-2,33,1,0
Cn1c(=O)c2c(nc(SCCOc3ccc4ccc(=O)oc4c3)n2C)n(C)c1=O,1,1,2,1,·
Cc1noc(C)c1CSc1nnc(-c2ccccc2)n1N,0.8,65*,16,0.4,0.01
Cc1cc(O)c(NC(=S)NC(=O)c2ccc(-c3ccc(Cl)cc3)o2)cc1C,1.1,-5,-8,1,1.4
CC1=CC(C)C2(CO)COC(c3ccccc3O)C1C2C (stereo not drawn),0.4,90*,64*,0.1,-0.28
COc1cc(OC)cc(C(=O)N2CCC(n3c(C)nc4cc(F)ccc43)CC2)c1,0.3,15,67*,0.9,0.15
CCOC(=O)/C=C1\SCC(=O)N1CC(O)CN1C(=O)CS/C1=C\C(=O)OCC,1,16,-2,0.8,-0.03
CCc1ccc(C(=O)Nc2ccc(S(=O)(=O)Nc3nc(C)cc(C)n3)cc2)o1,0.6,8,41,0.9,-0.76
COc1ccc(CCC(=O)Nc2ccc(Br)cn2)cc1,0.8,81*,21,0.2,0.11
CC(C)CCn1c(Cl)nc2c1c(=O)n(C)c(=O)n2C,1,55*,2,0.5,-0.02
S=C1NC(c2ccccc2)=NCN1c1ccc(Cl)cc1,0.6,80*,42,0.2,0.62
CCOC(=O)C1CCN(S(=O)(=O)c2ccc3[nH]c(=O)oc3c2)CC1,1,56*,-2,0.4,·
COc1cc(NS(=O)(=O)c2ccc(NC(=S)NC(=O)C(C)(C)C)cc2)nc(OC)n1,1,10,4,0.9,0.05
CCN1C(=O)C2(Nc3ccccc3-c3nc4ccccc4n32)c2cc(OC)ccc21 (stereo not drawn),0.3,34,69*,0.7,-2.9
C/C(=N\NC(=O)c1ccccc1[N+](=O)[O-])c1c(O)cc(C)oc1=O,·,·,·,·,-0.11
CC(C)[C@H](NC(=O)Nc1ccc2c(c1)OCCO2)C(=O)O,1.3,-16,-27,1.2,-0.46
SMILES,CYP2C9 activ,CYP2C19 inhib,CYP2C9 inhib,CYP2C19 activ,PTK2B oligo ant
CCS(=O)(=O)N1CCCC(C(=O)NCCN2CCC(Cc3ccccc3)CC2)C1 (stereo not drawn),1,5,2,1,0.21
CC(C)(C)SCCNC(=O)COc1ccccc1,0.9,29,13,0.7,0.66
O=S(=O)(c1cccc2cccnc12)n1cnc2ccccc21,1.6,10,-64,0.9,0.41
COc1ccc(C(=O)NC(=O)N2CCCCC2)cc1,1.1,-2,-6,1,0.38
O=C(COc1cc(Cl)c(Cl)cc1Cl)NCCN1CCOCC1,0.9,65*,6,0.4,2.9
CCOC(=O)N1CCC2(CC1)C(C(=O)C13CC4CC(CC(C4)C1)C3)C2(C#N)C#N (stereo not drawn),0.5,67*,52*,0.3,-0.63
Cc1ccc2[nH]c(=O)c(CN(CCCO)S(=O)(=O)c3cccc4nsnc34)cc2c1,0.1,46,88*,0.5,1.1
Cc1cc(C)nc(NS(=O)(=O)c2ccc(NS(=O)(=O)c3ccccc3)cc2)n1,0.7,11,26,0.9,0.83
N#Cc1cc(-c2ccccc2)nnc1Oc1ccccc1Cl,1.1,-20,-7,1.2,0.96

# Bioassay records deposited in PubChem by Sanford-Burnham Center for Chemical Genomics.
